Values without a mark were called inactive. Inconclusive results are not listed. Active and inactive are the calls of the source. Unless noted, calls follow the shape of the dose curve; as a rule, active = well fitted curve in the direction sought with a large enough effect; inconclusive = small, poorly fitted or top-dose-only effect, or another doubt; inactive = no such curve, though single readings can be large; an effect the other way counts as inactive or inconclusive.

For test [1], the target named is Lysosomal acid glucosylceramidase (Homo sapiens) (UniProt P04062). Put plainly: Glucocerebrosidase-p2 (AID 348; in the data active = potency below about 10 µM; also: potency is read from the fitted curve at half-maximal effect). Conditions: purified GBA, blue fluorogenic substrate, 40 min. A digest of the protocol:
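Normal human glucocerebrosidase (0.2 nM) with blue fluorogenic substrate (80 uM final) in citrate/phosphate pH 5.9 with 10mM sodium taurocholate, 0.01% tween-20; 40 min RT, NaOH/glycine stop; fluorescence Ex 365/Em 440; AC50 from a titration from 0.6 nM upwards.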

Test [2] can be described thus: AP1 Signaling Pathway (AID 357; active = well fitted curve in either direction with a large enough effect, not every such curve was filed as active;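 also: ME-180 reporter cells stimulated with EGF at its EC50 level; % is scaled to controls: 0 for no effect and ±100 for the full control effect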). Particulars: ME-180 AP-1-bla reporter, EGF-induced, beta-lactamase ratio, 5 h; at 7.69 µM (top of the series) unless noted. A digest of the protocol:
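Modulation of EGF-driven AP-1 transcription was assessed with a beta-lactamase reporter in ME-180 cells. Compound and EC50 EGF were co-incubated 5 hours at 37 °C before 2.5-hour CCF4 loading at room temperature and dual-emission reading.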

Test [3] can be described thus: NFAT Signaling Pathway (AID 444; active = well fitted curve in either direction with a large enough effect, not every such curve was filed as active;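 also: carbachol stimulus at about its EC50 of 1 µM final; % is scaled to controls: 0 for no effect and ±100 for the full control effect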). Particulars: Jurkat NFAT-bla M1, carbachol, beta-lactamase ratio, 5 h; at 7.69 µM (top of the series) unless noted. Summed up: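 Jurkat cells with NFAT-driven β-lactamase reporter and co-expressed M1 receptor, stimulated with carbachol (final 1 uM, ~EC50), compound titration, 5 h at 37 °C. CCF4 loaded 1 h at RT; 460/530 nm ratio gave %activity and AC50.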

Test [4] in a line: Stat Signaling Pathway (AID 446; active = well fitted curve in either direction with a large enough effect, not every such curve was filed as active;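 also: ME-180 cervical cancer cells given 40 pM IL-6 alongside compound; SIE-controlled beta-lactamase reporter measured as 460/530 nm FRET emission ratio; % is scaled to controls: 0 for no effect and ±100 for the full control effect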). Particulars: ME-180 SIE beta-lactamase reporter, IL-6 stimulated, 5 h; at 7.69 µM (top of the series) unless noted. A digest of the protocol:
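FRET read-out (405 nm excitation, 460/530 nm emission) of a beta-lactamase reporter under a STAT-inducible element in ME-180 cervical carcinoma cells. Cells with compound receive 40 pM IL-6 for 5 h. Values are normalised to AC90 stimulation and AC90 JAK-inhibitor controls.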

In test [5] the target is Glucocorticoid receptor (Homo sapiens) (UniProt P04150). As to the kind of experiment: GR-GFP Redistribution (AID 450;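 active = compounds whose dose series gives a full or clear partial fitted curve of increased nuclear translocation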; also: potency is read from the fitted curve at half-maximal effect). Conditions: U2OS GR-GFP nuclear translocation, laser cytometry, 2 h.
For test [6] the target is unchanged. Put plainly: GR-EFC Redistribution (AID 451; calls by dose curve; also: potency is read from the fitted curve at half-maximal effect). Conditions: CHO-K1 GR-EFC translocation, beta-gal luminescence, 2 h. A digest of the protocol:
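CHO-K1 cells expressing nuclear EA and GR-ED fragments of b-gal; compounds titrated up to 46 uM final, 2 h at 37 C. GR nuclear translocation read as complemented b-gal luminescence after 1 h RT detection.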

For test [7], the target named is Mitogen-activated protein kinase 10 (Mus musculus) (UniProt Q61831). Put plainly: JNK3 AlphaScreen Assay (AID 530; active = well fitted curve in either direction with a large enough effect, not every such curve was filed as active;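 also: kinase came from lysate of stimulated human HepG2 cells; signal reports phosphorylation of biotinylated GST-cJun 1-79 at Ser73 with 10 µM ATP; % is scaled to controls: 0 for no effect and ±100 for the full control effect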). Conditions: JNK3 lysate, c-Jun phosphorylation; series mostly up to 57.1 µM. Summed up: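 Activity was read by AlphaScreen after JNK3-containing HepG2 lysate (cytokine pre-activated) phosphorylated biotinylated GST-cJun with 10 uM ATP at room temperature. Phospho-Ser73 cJun antibody with Protein-A acceptor beads provided detection.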
A general note: Bead proximity is the source of the signal in Alpha formats.

Test [8] addresses 3',5'-cyclic-AMP phosphodiesterase 4B (Homo sapiens) (UniProt Q07343). Put plainly: qHTS Assay for Inhibitors of PDE-IV (AID 607; active = well fitted activation curve with a large enough effect in the main read-out, with a control signal flat, not every such curve was filed as active; also: % of control where 0% means no effect). Conditions: HEK293 ACTOne CNG channel cells, membrane potential fluorescence; series mostly up to 22.9 µM. A digest of the protocol:
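Cell-based read-out of cAMP via a modified cyclic nucleotide-gated channel and membrane potential dye (535/590 nm) in HEK293 cells expressing PDE4 endogenously. Compounds tested up to 22.9 uM final; 100 uM RO 20-1724 reference.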
Background: In qHTS, concentration-response curves come from the screen itself.

Test [9] concerns the target Dual specificity protein kinase CLK4 (Homo sapiens) (UniProt Q9HAZ1). As to the kind of experiment: qHTS Assay for Inhibitors of CDC-like Kinase 4 (Kinase-Glo Assay) (AID 1770). Also: nearly all actives have a fitted effect of over 65% in size. Also: potency is read from the fitted curve at half-maximal effect. Particulars: recombinant Clk4, Kinase-Glo ATP depletion luminescence; series mostly up to 66.7 µM. Summed up: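 Recombinant human Clk4 (25 nM) phosphorylated RS repeat peptide (100 uM) with 1 uM ATP in Tris pH 7.5/MgCl2/EGTA/DTT/Triton buffer for 4.5 h at room temperature. Residual ATP was quantified by Kinase-Glo luciferase luminescence.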

Test [10] has the same target. As to the kind of experiment: qHTS Assay for Inhibitors of CDC-like Kinase 4 (ADP-Glo Assay) (AID 1771). Also: nearly all actives have a fitted effect of over 70% in size. Also: potency is read from the fitted curve at half-maximal effect. Particulars: recombinant CLK4, ADP-Glo luminescence; series mostly up to 80 µM. A digest of the protocol: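 Compounds are pin-transferred onto substrate mix (100 uM RS peptide, 1 uM ATP), then 25 nM Clk4 is added. After 1 hr at room temperature, ADP-Glo reagent runs 45 min, detection reagent 30 min, then luminescence is read.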

Test [11] shares this target. As to the kind of experiment: qHTS Assay for Inhibitors of CDC-like Kinase 4 (ADP-FP Assay) (AID 1795). Also: nearly all actives have a fitted effect of over 60% in size. Also: potency is read from the fitted curve at half-maximal effect. Conditions: Transcreener ADP fluorescence polarization; series mostly up to 50 µM. Summed up: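 Recombinant human Clk4 (6.25 nM) phosphorylated RS repeat peptide (100 uM) with 1 uM ATP in Tris pH 7.5/MgCl2/EGTA/DTT/Triton buffer for one hour. ADP was quantified by Transcreener competitive fluorescence polarization against an ADP calibration curve.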

Test [12] deals with Ubiquitin carboxyl-terminal hydrolase 1 (Homo sapiens) (UniProt O94782). As to the kind of experiment: Inhibitors of USP1/UAF1: Pilot qHTS (AID 504865).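 Also: rhodamine fluorescence freed from ubiquitin-rhodamine substrate followed over time; top concentration of the series differs between compounds; % is scaled to controls: 0 for no effect and ±100 for the full control effect; nearly all actives have a fitted effect of over 35% in size.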 Particulars: purified USP1/UAF1, Ub-rhodamine cleavage fluorescence; series mostly up to 54.9 µM. Summed up:
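USP1/UAF1 complex (1nM) preincubated with compound 15 min at room temperature, then Ub-Rho substrate (150nM final) added. Fluorescence read kinetically at 480/540 nm, 6 reads every 60 seconds. Buffer: 50mM HEPES pH 7.8, 0.5mM EDTA, 0.1 mg/ml BSA, 1mM TCEP, 0.01% Tween-20.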

Test [13] can be described thus: Primary qHTS for small molecule stabilizers of the endoplasmic reticulum resident proteome: Secreted ER Calcium Modulated Protein (SERCaMP) assay (AID 1508630). Also: % is scaled to controls: 0 for no effect and ±100 for the full control effect. Conditions: SH-SY5Y GLuc-SERCaMP (Gaussia luciferase released on ER calcium loss) secretion, thapsigargin, luminescence; series mostly up to 38.4 µM. Summed up:
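The SH-SY5Y reporter protocol was run at 3 concentrations up to 38.3 uM (primary) or 11 concentrations (follow-up): 16 h compound, 100 nM thapsigargin for 4 h, then extracellular luciferase luminescence.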

Test [14] is described as follows: qHTS Assay for Identification of Small Molecule Agonists for Hypoxia Response Element Signaling Pathway (AID 914; active = well fitted activation curve with a large enough effect in the signal ratio, with a control signal flat, not every such curve was filed as active; the % refers to the signal ratio; also: potency is read from the fitted curve at half-maximal effect; as to activation: % of control where 0% means no effect). Conditions: ME-180 (cervical carcinoma) HRE-bla reporter, beta-lactamase ratio, CoCl2, 17 h; activation: stronger effect = higher value. A digest of the protocol: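 In Opti-MEM containing 0.5% dialyzed FBS and 10 mM HEPES, ME-180 HRE-bla cells received a compound titration and EC50 CoCl2. They were incubated 17 hours, then CCF4-loaded 2.5 hours at room temperature before ratio reading.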

Test [15] deals with Cytochrome P450 3A4 (Homo sapiens) (UniProt P08684). Put plainly: qHTS Assay for Activators of Cytochrome P450 3A4 (AID 885). Also: nearly all actives have a fitted effect of over 65% in size. Particulars: recombinant CYP3A4, Luciferin-PPXE luminescence, 60 min; series mostly up to 57.1 µM. A digest of the protocol: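 Luminescent readout of luciferin formed from 25 uM Luciferin-PPXE (KM level) by 20 nM CYP3A4 in 200 mM KPO4, with 60 min NADPH-driven reaction at room temperature after 10 min compound exposure. Ketoconazole (57 uM) defined 100% inhibition.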
Chain of Cytochrome P450 3A4 (Homo sapiens) (P08684 whole entry, looked up): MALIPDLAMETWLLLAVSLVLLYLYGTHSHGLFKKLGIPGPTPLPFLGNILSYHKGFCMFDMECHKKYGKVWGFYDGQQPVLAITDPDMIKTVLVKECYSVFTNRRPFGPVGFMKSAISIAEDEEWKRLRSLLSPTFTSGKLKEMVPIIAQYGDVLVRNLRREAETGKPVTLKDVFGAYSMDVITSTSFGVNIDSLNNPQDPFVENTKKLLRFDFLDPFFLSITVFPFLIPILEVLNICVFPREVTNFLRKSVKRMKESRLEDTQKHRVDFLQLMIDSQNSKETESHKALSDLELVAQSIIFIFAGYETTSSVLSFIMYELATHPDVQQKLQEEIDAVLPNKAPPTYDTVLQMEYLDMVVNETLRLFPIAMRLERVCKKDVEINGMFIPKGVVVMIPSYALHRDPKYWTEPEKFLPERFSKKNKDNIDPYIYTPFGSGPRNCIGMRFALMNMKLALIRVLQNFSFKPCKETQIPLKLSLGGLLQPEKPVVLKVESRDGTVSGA

Chain of Dual specificity protein kinase CLK4 (Homo sapiens) (Q9HAZ1 whole entry, looked up): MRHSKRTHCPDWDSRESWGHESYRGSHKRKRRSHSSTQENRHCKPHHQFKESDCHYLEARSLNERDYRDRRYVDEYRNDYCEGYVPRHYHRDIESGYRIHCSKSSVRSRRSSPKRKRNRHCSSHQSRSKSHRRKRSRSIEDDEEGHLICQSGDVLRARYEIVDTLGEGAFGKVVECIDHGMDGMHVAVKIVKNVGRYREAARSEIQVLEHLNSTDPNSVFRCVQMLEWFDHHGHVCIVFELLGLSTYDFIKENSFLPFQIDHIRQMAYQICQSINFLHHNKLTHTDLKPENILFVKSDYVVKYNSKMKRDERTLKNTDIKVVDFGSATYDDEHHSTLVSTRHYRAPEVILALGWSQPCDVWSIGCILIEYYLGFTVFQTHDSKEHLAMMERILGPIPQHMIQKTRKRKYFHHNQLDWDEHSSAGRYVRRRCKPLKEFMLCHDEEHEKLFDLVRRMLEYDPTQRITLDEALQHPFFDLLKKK
Chain of Lysosomal acid glucosylceramidase (Homo sapiens) (P04062 whole entry, looked up): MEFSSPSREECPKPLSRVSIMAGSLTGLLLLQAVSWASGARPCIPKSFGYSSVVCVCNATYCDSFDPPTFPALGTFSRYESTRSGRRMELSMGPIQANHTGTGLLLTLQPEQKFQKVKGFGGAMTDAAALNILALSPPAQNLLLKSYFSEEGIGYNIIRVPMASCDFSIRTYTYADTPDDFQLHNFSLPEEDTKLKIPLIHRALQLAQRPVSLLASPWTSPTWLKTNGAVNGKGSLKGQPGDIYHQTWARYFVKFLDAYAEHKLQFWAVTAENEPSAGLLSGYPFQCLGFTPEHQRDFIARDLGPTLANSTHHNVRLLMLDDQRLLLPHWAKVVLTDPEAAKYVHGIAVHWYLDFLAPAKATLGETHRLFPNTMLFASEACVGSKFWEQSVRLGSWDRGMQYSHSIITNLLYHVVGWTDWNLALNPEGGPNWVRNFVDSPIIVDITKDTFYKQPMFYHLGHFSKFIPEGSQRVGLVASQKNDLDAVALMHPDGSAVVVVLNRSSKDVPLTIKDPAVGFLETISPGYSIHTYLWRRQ
Chain of 3',5'-cyclic-AMP phosphodiesterase 4B (Homo sapiens) (Q07343 whole entry, looked up): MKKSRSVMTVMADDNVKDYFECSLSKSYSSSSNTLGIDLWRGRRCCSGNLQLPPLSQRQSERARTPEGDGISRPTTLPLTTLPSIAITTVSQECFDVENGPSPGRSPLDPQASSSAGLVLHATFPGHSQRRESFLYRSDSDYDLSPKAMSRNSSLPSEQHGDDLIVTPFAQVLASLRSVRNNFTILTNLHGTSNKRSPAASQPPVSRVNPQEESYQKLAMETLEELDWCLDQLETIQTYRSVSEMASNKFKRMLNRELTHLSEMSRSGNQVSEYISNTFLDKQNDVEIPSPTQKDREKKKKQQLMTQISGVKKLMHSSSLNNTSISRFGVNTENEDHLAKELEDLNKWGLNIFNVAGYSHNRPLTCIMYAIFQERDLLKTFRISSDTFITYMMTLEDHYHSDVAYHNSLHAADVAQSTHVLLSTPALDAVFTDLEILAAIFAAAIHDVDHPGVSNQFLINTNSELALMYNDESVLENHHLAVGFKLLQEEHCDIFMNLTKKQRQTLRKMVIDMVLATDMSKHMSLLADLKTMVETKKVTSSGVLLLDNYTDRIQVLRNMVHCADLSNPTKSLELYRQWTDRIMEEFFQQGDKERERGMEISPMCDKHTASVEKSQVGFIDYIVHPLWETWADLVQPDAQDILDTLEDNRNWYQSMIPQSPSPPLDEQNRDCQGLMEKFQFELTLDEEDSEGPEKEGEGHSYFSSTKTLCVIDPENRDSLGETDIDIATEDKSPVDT
Chain of Ubiquitin carboxyl-terminal hydrolase 1 (Homo sapiens) (O94782 whole entry, looked up): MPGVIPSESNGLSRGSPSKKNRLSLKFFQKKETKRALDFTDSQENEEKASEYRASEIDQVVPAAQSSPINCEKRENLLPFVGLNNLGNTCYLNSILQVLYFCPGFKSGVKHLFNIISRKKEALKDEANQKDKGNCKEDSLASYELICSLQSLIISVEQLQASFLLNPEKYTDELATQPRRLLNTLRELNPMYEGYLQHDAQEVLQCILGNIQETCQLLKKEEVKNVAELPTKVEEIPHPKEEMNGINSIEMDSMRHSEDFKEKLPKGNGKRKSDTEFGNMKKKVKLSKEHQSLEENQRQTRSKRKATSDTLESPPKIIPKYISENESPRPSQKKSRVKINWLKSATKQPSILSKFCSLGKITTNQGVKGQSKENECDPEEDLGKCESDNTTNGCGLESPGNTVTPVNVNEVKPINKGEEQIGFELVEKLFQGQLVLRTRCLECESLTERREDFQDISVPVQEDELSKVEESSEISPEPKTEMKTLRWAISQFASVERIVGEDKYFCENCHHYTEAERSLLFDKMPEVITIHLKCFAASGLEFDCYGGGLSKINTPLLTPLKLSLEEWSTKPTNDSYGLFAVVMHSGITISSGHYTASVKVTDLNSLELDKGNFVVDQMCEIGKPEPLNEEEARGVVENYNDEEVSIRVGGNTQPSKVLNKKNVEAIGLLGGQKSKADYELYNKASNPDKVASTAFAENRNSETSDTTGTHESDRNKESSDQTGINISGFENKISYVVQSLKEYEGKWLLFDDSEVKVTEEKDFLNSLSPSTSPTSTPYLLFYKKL
Chain of Glucocorticoid receptor (Homo sapiens) (P04150 whole entry, looked up): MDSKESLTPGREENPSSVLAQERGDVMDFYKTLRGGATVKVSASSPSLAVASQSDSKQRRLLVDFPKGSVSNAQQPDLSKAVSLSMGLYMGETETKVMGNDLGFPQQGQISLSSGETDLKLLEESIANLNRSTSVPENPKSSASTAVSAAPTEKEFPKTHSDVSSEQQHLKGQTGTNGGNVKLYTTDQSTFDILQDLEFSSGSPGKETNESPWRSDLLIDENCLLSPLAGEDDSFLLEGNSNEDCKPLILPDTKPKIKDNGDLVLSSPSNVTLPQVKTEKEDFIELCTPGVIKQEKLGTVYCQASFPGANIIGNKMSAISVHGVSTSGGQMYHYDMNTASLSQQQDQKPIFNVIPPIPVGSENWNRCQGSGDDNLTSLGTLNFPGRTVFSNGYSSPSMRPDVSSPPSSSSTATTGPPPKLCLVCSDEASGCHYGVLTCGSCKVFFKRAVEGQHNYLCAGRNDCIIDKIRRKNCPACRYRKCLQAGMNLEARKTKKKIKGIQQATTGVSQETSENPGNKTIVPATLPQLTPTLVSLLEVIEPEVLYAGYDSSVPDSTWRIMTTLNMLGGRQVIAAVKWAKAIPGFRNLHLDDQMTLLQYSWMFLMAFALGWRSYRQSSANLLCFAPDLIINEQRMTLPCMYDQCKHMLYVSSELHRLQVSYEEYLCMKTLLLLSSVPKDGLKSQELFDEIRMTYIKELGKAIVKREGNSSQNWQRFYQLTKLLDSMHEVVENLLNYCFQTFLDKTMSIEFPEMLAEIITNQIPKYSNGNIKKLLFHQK

Turning to `CNc1ncnc2ccc(-c3ccc4c(c3)OCO4)cc12`, the Potency in [1] was more than 11.4 µM; in test [5], more than 46 µM; in test [6] it was more than 46 µM; in test [9], 0.891 µM (active); in test [10], 0.631 µM (active); in test [11] it was 0.355 µM (active). In addition, the activity change, negative = inhibition was -8.86% in test [2] and 15.3% in test [3]. Also, in test [4], the activity, negative = inhibition is 12.6%. In addition, the Potency entry in [7], in [8] and in test [12] was “inactive” throughout. Further, the result in [13] was inactive.
`COc1cccc(Cn2c(=O)c(-c3cn(C)c4ccccc34)nc3cnc(N4CCOCC4)nc32)c1`: the Potency in test [1] is more than 11.4 µM; in test [5], more than 9.22 µM; in test [6], more than 46 µM. The figures for the activity change, negative = inhibition in test [2] and in [3] were 5% and 7.78%, respectively. For the same compound, the activity, negative = inhibition in [4] was 10.6%. The Potency result in [7], in test [8], in [9], in test [10], in test [11] and in [12] was “inactive” in each case. The outcome in test [13] was inactive.
With `Cc1noc(C)c1-c1ccc2ncnc(Nc3ccccc3)c2c1`, the Potency in [1] is more than 11.4 µM; in test [5], more than 46 µM; in [6], more than 46 µM; in test [9], 6.31 µM (active); in [10], 7.94 µM (active); in test [11], 10 µM (active). Also, the activity change, negative = inhibition in [2] is -6.37%. For the same compound, the Potency entry in test [7], in test [8] and in test [12] was “inactive” in each case. Further, the result in test [13] was inactive.
On to `CN(C)c1ncc2nc(-c3cc(F)cc(F)c3)c(=O)n(C)c2n1`, for which the Potency in test [1] was more than 11.4 µM; in test [5] it was more than 9.22 µM; in [6], more than 46 µM. Also, the activity change, negative = inhibition was 13.4% in test [2] and 2.93% in test [3]. For the same compound, the Potency result in [7], in [8], in test [9], in test [10], in test [11] and in [12] was “inactive” throughout. Further, in test [13], the result was inactive.
Consider `CCNc1ncc2nc(-c3ccc(OC)cc3)c(=O)n(CCc3ccccc3)c2n1`, for which the Potency was more than 11.4 µM in test [1], more than 9.22 µM in [5], more than 46 µM in test [6] and 501 nM (active) in test [14]. The activity change, negative = inhibition in test [2] was 107% [activator] (active). For the same compound, the activity, negative = inhibition in [4] was 122% [activator] (active). Further, the Potency result in [7], in [9], in test [10], in [11] and in [12] was “inactive” each time. In addition, the result in test [13] was inactive.
For the compound `O=c1c(-c2cccs2)nc2cnc(Oc3ccccc3)nc2n1Cc1cccs1`, the Potency is more than 11.4 µM in [1] and more than 9.22 µM in test [5]. The activity change, negative = inhibition in test [2] is -14%; in test [3] it was 1.21%. In addition, the activity, negative = inhibition in test [4] is 1.3%. The Potency result in test [7], in [8], in test [15], in test [9], in test [10] and in test [11] was “inactive” in each case. Moreover, the activation in [14] is 9.14%. For the same compound, in [13], the result was inactive.
As to `COc1cccc(Cn2c(=O)c(-c3cccs3)nc3cnc(N4CCOCC4)nc32)c1`, the Potency in [1] was more than 11.4 µM; in test [5], more than 9.22 µM; in test [6], more than 46 µM. Further, the activity change, negative = inhibition was 21.6% in test [2] and 5.78% in test [3]. Further, the Potency entry in test [8], in test [9], in test [10], in [11] and in [12] was “inactive” throughout. The result in [13] was inactive.

These data come from PubChem BioAssay (NCATS).
